High-throughput results as filed in PubChem BioAssay.
Sampled rows, rich in hits. Any-hit rate of the full collection: about 4.7%.
D1 antag – blocks dopamine activation of the human D1 receptor. P21728. HEK293 TREx D1 cells, calcium flux, dopamine EC80; stronger effect = lower value. activity change, negative = inhibition, % at 10 µM. actives 3.2% (n = 360,000). AID 504652; in the data active = activity change below about -30%; note: % is set by controls: 0 for no effect and ±100 for the full control effect
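Using tetracycline-induced force-coupled D1 Hek293 cells and a calcium dye, signals were followed for 180 s after compound, then for 180 s after EC80 dopamine, to detect inhibitors.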
D1 potentiator – enhances dopamine response at the human D1 receptor | potentiation, % at 10 µM | HEK293 TREx D1 cells, calcium flux, dopamine EC20 potentiation | P21728 | actives 0.036% (n = 360,000); in the data active = potentiation above about 30%; note: 0% is about no effect
D1 ag – agonists of human D1 dopamine receptor | P21728 | HEK293 T-REx D1 cells, calcium flux, agonist mode | activation, % at 2 µM | actives 1% (n = 360,000); note: 0% is about no effect
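Inducible HEK293 T-REx D1 cells, force-coupled to calcium signalling, were plated at 4000 cells/well with tetracycline and held overnight at 30 C. After no-wash calcium dye loading, compound-evoked calcium rise over 180 s flagged agonists.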
TRHR PAM – allosteric enhancers of human TRH receptor; P34981; TRHR cells, fluo-8 calcium fluorescence, EC20 TRH enhancement; enhancement, % at 2 µM; actives 0.66% (n = 360,000); AID 493056; in the data active = enhancement above about 30%; note: 0% is about no effect
Target sequence (P34981 whole entry, looked up): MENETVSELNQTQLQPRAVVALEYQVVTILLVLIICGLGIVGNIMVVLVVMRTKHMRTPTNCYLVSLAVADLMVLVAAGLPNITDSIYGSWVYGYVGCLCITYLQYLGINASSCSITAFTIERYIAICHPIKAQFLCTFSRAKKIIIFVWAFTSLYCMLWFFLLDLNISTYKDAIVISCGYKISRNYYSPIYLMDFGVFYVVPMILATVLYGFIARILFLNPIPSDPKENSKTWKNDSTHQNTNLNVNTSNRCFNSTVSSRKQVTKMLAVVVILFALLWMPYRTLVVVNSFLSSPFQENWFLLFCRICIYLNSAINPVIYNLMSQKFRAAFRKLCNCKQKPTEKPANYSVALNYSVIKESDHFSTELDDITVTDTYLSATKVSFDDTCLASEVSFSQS
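TRHR-expressing cells loaded with fluo-8 calcium dye were read kinetically (ex 480/em 530) during compound addition, then stimulated with an EC20 of TRH (10 nM final). Enhancement of the Gq-mediated intracellular calcium response was scored.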
TRHR ag – TRH receptor (human) agonism. P34981. TRHR cells, calcium flux fluo-8, FDSS agonist mode. activation, % at 2 µM. actives 0.18% (n = 360,000); note: 0% is about no effect
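In this calcium-flux screen, cells bearing human TRHR are dye-loaded with fluo-8, baselined for 10 cycles, then exposed to library compounds; positive kinetic calcium responses during the agonist phase mark hits, with TRH as control.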
* hit, by the source's call; . = no result shown; ! = not confirmed by another sample. Cut-off read from the data, not from the text of the source, unless noted: active = activation above about 30%; inactive = the rest.

SMILES	D1 antag	D1 potentiator	D1 ag	TRHR PAM	TRHR ag
Cc1ccccc1CN1c2ccccc2S(=O)(=O)c2ccccc21	-4.4	-5.2	3.5	5.3	-0.6
Cc1ccccc1Cc1c(C)nc2nc(SCC(=O)NC(C)c3ccccc3)nn2c1C (stereo not drawn)	12.4	1.8	29.0	3.8	1.3
O=C(c1ccc(O)cc1)c1ccc(O)cc1O	5.1	-3.9	4.0	4.1	-0.1
Cc1nn(Cc2ccc(Br)cc2)c(C)c1NC(=O)c1nn(C)cc1Cl	-39.1*	8.8	6.6	30.9*	-0.6
NC(=O)C1CCN(CCC(=O)Nc2ccc(Br)cc2)CC1	16.4	-1.8	4.2	34.2*	0.5
CCc1cccc(-n2c(=O)c3cccnc3n2CC(=O)Nc2ccc(F)c(C)c2)c1	14.5	-4.4	6.9	-8.4	0.4
CC(C)c1cnc2c(c1SCc1cccc(C(F)(F)F)c1)c(=O)n(C)c(=O)n2C	4.1	2.8	7.7	0.4	-0.5
COc1cc(C(=O)N2CCN(C(=O)C3CC3)CC2)cc(OC)c1OC	-42.1*	-19.4	0.6	3.5	0.2
Cc1ccc2occ(CC(=O)Nc3ccc(S(=O)(=O)N4CCC(C)CC4)cc3)c2c1	0.7	4.6	4.1	25.6	1.9
Cc1ccc(S(=O)(=O)C(CNS(=O)(=O)c2ccc(F)c(C(F)(F)F)c2)c2ccco2)cc1 (stereo not drawn)	.	-0.4	-1.9	-1.4	1.7
CC(=O)c1ccc(NC(=O)c2cc(-c3ccc(Cl)c(Cl)c3)on2)cc1	3.2	-0.5	5.1	-3.6	0.6
O=C(COC(=O)Cc1cccc(F)c1)NCCc1ccccc1	-67.6*	-3.9	0.7	-5.4	-1.1
COc1ccccc1Nc1sc(C(=O)c2ccc(F)cc2)c(N)c1S(=O)(=O)c1ccc(C)cc1	16.1	-0.8	31.9*	5.3	1.7
COc1cccc(NC(=O)Nc2cc(-c3cn4cccnc4n3)ccc2OC)c1	5.0	-2.4	-0.1	34.1*	-0.4
C/C(=N\NC(=S)NCc1ccccc1)c1ccc(Br)cc1	15.8	1.2	3.7	5.4	0.6
COc1ccc(-c2ccc(=O)n(CC(=O)Nc3ccc(OC)c(OC)c3)n2)cc1	-40.2*	-1.4	4.6	-0.8	0.0
CCN(c1ccccc1)S(=O)(=O)c1ccc(Cl)c(NC(=O)COC(=O)C2CC2C)c1 (stereo not drawn)	-31.1*	-3.0	7.2	2.2	-0.4
O=C(NCc1ccc(Cl)cc1Cl)C1CC(=O)N(Cc2ccccc2)C1 (stereo not drawn)	-31.3*	-2.2	-2.3	-6.5	0.6
CCOC(=O)C1=C(O)/C(=C\c2cc(C)n(-c3ccc(F)cc3)c2C)N=C1C	-32.2*	-2.1	6.0	0.5	4.1
NC1=NC(=O)/C(=C/c2ccc(OCC(=O)O)cc2)S1	-3.2	-0.1	4.2	-2.9	0.3
CCN(CC(=O)Nc1ccc(NC(C)=O)cc1)C(=O)CCCOc1ccc(C(C)(C)C)cc1	0.0	6.6	31.8*	4.9	1.1
Cc1nc(NCc2ccccc2)c2cc[nH]c2n1	-33.9*	-1.9	5.5	8.1	0.0
Cc1ccc(-n2nc(CO)c(C(=O)NC(C)CCCc3ccccc3)n2)cc1 (stereo not drawn)	4.9	10.4	11.2	1.3	1.7
O=C(Nc1ccc(Nc2ccccc2)cc1)c1ccc(F)cc1	-17.6	-9.1	6.1	-2.3	1.4
CCCN1CCc2c(sc3nc(SC)n(-c4ccccc4)c(=O)c23)C1	6.7	2.7	0.3	2.9	0.0
SMILES	D1 antag	D1 potentiator	D1 ag	TRHR PAM	TRHR ag
Cc1c(NS(=O)(=O)c2ccc(C(=O)NCc3ccc(F)cc3)cc2)c(=O)n(-c2ccccc2)n1C	-35.7*	-8.8	0.4	2.2	-0.1
Cc1ccc(CNC(=O)COC(=O)c2ccc(S(=O)(=O)N3CCCC3)cc2)cc1	-30.4*	-2.9	3.7	-5.0	-0.3
O=S(=O)(NCCc1cn(S(=O)(=O)c2ccccc2)c2ccccc12)c1ccccc1	9.7	-2.4	2.0	3.1	1.0
CCOC(=O)C1CCN(CCC(=O)Nc2ccc(Br)c(C)c2)CC1	3.5	-5.8	136.3*!	19.7	1.8
O=C(NC(=O)N1CCN(c2cccc(Cl)c2)CC1)c1ccccc1	-28.6	-11.3	4.1	-5.2	-0.2
S=C(NCc1ccc(Cl)cc1)Nc1ccncc1	-42.9*	-6.0	26.5	-12.2	0.1
O=C(Cc1c[nH]c2ccccc12)N1CCN(S(=O)(=O)c2ccc(Cl)cc2)CC1	-36.2*	-2.6	3.7	-9.2	-0.4
Cn1cc(C(=O)c2ccccc2)cc1-c1nc2ccccc2n1C	-30.5*	1.1	5.0	2.2	0.3
CC(=O)N1CCN(C(=O)CCc2c[nH]c3ccccc23)CC1	-34.1*	-12.4	0.2	0.0	0.7
COc1ccc(C(C(=O)NC2CCCC2)N(Cc2ccco2)C(=O)c2snc(C(N)=O)c2N)cc1OC (stereo not drawn)	-33.1*	-4.0	4.2	-3.2	-0.1
Cn1c2cc(C(=O)O)sc2c2cnn(Cc3ccccc3F)c(=O)c21	7.1	13.7	-0.8	6.1	1.2
COc1ccccc1NC(=O)c1sc2ncn(Cc3ccccc3Cl)c(=O)c2c1C	-2.5	-6.5	0.6	-3.2	0.4
Cc1cccc(OCCCCn2c(C3CC(=O)N(c4ccccc4Cl)C3)nc3ccccc32)c1 (stereo not drawn)	-0.8	-2.6	25.2	32.8*	1.3
Cc1cccc(-n2c(N)c(-c3nc4ccccc4n3C)c3nc4ccccc4nc32)c1	2.9	2.5	59.6*	0.3	12.9
CCOc1cc([C@@H]2C[C@H]3CN(c4ccccc4)C(=O)[C@]34CCCN24)ccc1OC	-4.9	2.6	-0.9	4.8	-0.1
Oc1ccc(COCc2ccc(F)cc2)c2cccnc12	-6.5	-7.5	2.7	25.4	-0.5
Cc1cc(C)cc(-n2ccnc2SCC(=O)Nc2ccc3c(c2)OCO3)c1	-21.0	-5.1	6.5	-4.7	-0.3
CN(C)S(=O)(=O)c1cccc(C(=O)Nc2cc(Cl)ccc2O)c1	-10.1	-1.5	9.8	-2.6	0.3
COc1ccc(/C=N/NC(=O)CSc2ccccn2)cc1OC	-31.6*	-8.0	1.3	4.0	0.6
CCCCC#Cc1cncc(C(=O)NN)c1	-54.3*	-3.4	3.2	6.3	1.5
Cc1ccc(NC(=O)CN2C=NS(=O)(=O)c3ccccc32)c(C)c1	6.7	-0.3	1.7	1.9	0.1
O=C(CN1C(=O)S/C(=C\c2ccccn2)C1=O)Nc1ccccc1	-2.0	-3.9	2.5	-0.1	0.0
O=C(CNC(=O)c1ccc(C(F)(F)F)cc1)OC(C(=O)Nc1cc(C(F)(F)F)ccc1Cl)c1ccccc1 (stereo not drawn)	-12.0	-0.7	7.0	-3.5	1.9
Cc1nc2c(C(=O)NCc3ccccc3Cl)cnn2c(C)c1Cc1c(F)cccc1Cl	7.7	0.9	6.8	-6.1	0.5
O=C(Nc1ccccc1Cl)c1ccc(S(=O)(=O)NCC2CCCO2)cc1 (stereo not drawn)	-7.8	-5.8	4.2	0.2	-0.1
